PubChem BioAssay (NCI)
Where “and” joins values, the source holds several entries; their conditions need not be identical. Equal entries are not always repeated. This is part of a sample that, as a whole, favours compounds with a hit. Of some 83,000 tested, about 20% had one in any assay.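 The endpoint reported here, percent growth, reads 100 for growth as untreated, 0 for no net growth and -100 for all cells dead.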 Calls of active or inactive are those of the source. The calls were made as follows: active = growth percent below 10; inactive = the rest.

system: MDA-MB-468 breast; assay: NCI-60 one-dose screen, 48 h (100 = growth as untreated, 0 = no growth, -100 = all killed); conditions: 10 µM unless noted

SMILES	growth
CNC(=O)Oc1cccc(C(F)(F)F)c1	110% (inactive)
CC(=O)N(C)C1=Nc2ccc(Cl)cc2C(c2ccccc2)=[N+]([O-])C1	111% (inactive)
O=[N+]([O-])c1ccccc1N1CCNCC1	113% (inactive)
CCN(CC)c1ccc(C=C2C(=O)NC(=S)NC2=O)cc1	74.2% (inactive)
Brc1ccc2c(c1)c(-c1nc(-c3c[nH]c4ncccc34)cs1)cn2CCN1CCCCC1	79.2% (inactive)
O=C(CC1(O)C(=O)N(Cc2ccccc2)c2ccc(Br)cc21)c1ccc(C(=O)NCC2CCC3(CC2)OOC2(CCCCC2)OO3)cc1 (stereo not given)	27.9% (inactive)
O=NN(c1ccccc1)c1ccccc1	95% (inactive)
Nc1ncnc2n[nH]nc12	51.6% (inactive)
COc1cccc(C=NC(Cc2cnc[nH]2)C(=O)O)c1O (stereo not given)	55.4% (inactive)
COC(=O)[C@@H](C)C[C@H](Cc1ccccc1)NC(=O)c1nc([C@@H](C[C@H](C(C)C)N(C)C(=O)[C@@H](NC(=O)[C@H]2CCCN2C)C(C)C)OC(C)=O)sc1C	1.81% (active)
C[C@H](O)CCC(=O)c1ccoc1	98.7% (inactive)
Oc1cccc2cccnc12	25% (inactive) and 96.3% (inactive) and 106% (inactive)
NC(=O)OCC(CO)(c1ccccc1)c1ccccc1	93.8% (inactive)
CCC(C)[C@H]1O[C@]2(C=C[C@@H]1C)C[C@@H]1C[C@@H](C/C=C(\C)[C@@H](OC3C[C@H](OC)C(O[C@H]4C[C@H](OC)[C@@H](O)[C@H](C)O4)[C@H](C)O3)[C@@H](C)/C=C/C=C3\CO[C@@H]4[C@H](O)C(C)=C[C@@H](C(=O)O1)[C@]34O)O2 (stereo not given in full)	-12.7% (active)
Nc1ccc(Cl)cc1	97% (inactive)
N#CCC(=O)c1ccccc1	6.35% (active)
CC(=O)O[C@H]1CC[C@H]2[C@@H]3CC=C4c5nc(-c6ccccc6)sc5CC[C@]4(C)[C@H]3CC[C@]12C	57.2% (inactive)
CC(C)c1cc([N+](=O)[O-])cc([N+](=O)[O-])c1O	96.7% (inactive)
CC1=C(CN(O)C(N)=O)C2=C(C)C3(CC3)[C@](C)(O)C(=O)C2=C1	-65.6% (active)
COc1ccc(N(CC(=O)NCCC[Te]c2ccccc2)C(=O)CCSC2=C(C)C(=O)c3ccccc3C2=O)cc1	-58.1% (active)

SMILES	growth
N#CC(C#N)=Cc1cccc(F)c1	109% (inactive)
CCC(C)(C)O	104% (inactive)
CCOP(=O)(OCC)/C(C#N)=C/c1ccc(Br)cc1	101% (inactive)
COC[CH2][Hg][C]#[C][Hg][CH2]COC	110% (inactive)
CCOC(=O)C(Cc1ccc(N(CCCl)CCCl)cc1)NC(=O)C(CC(C)C)NC(C)=O (stereo not given)	-45.6% (active)
C1CCC([PH+](C2CCCCC2)C2CCCCC2[PH+](C2CCCCC2)C2CCCCC2)CC1.O=C(C1[CH-]CCCC1)C1CCCC[N-]1.[Au] (stereo not given)	-40.3% (active)
CC1(C)N=C(N)N=C(N)N1c1ccc(OCCCCOc2ccc(S(=O)(=O)F)cc2)c(Cl)c1	-16.2% (active)
COc1ccc(C(=O)c2sc3nc4c(cc3c2N)N2CCC4CC2)cc1OC	72.2% (inactive)
Oc1cc(N2CC2)c(O)cc1N1CC1	-62.7% (active)
O=S(=O)(F)c1ncnc2nc[nH]c12	96.1% (inactive)
CC(=O)N1N=C(c2ccccc2)CC1c1sc(N(CCCl)CCCl)nc1Cl (stereo not given)	92.6% (inactive)
O=S(=O)(c1ccc(O)cc1)c1ccccc1O	108% (inactive)
Oc1ccccc1C=NCCN=Cc1ccccc1O.[Fe]	64.3% (inactive)
COc1ccc(O)c2c(=O)c3c(OC)cc4c(c3oc12)[C@@H]1C=CO[C@@H]1O4	-63.2% (active)
COc1cc(/C=C\[N+](=O)[O-])ccc1O	4.87% (active) and 65.1% (inactive)
Cc1ccc(C(=O)O[C@H](C(=O)O)[C@H](OC(=O)c2ccc(C)cc2)C(=O)O)cc1	103% (inactive)
COP(=S)(OC)Oc1ccc(SC)c(C)c1	108% (inactive)
COC(=O)[C@@H](C)C[C@H](Cc1ccccc1)NC(=O)c1cccc([C@@H](C[C@H](C(C)C)N(C)C(=O)[C@@H](NC(=O)[C@H]2CCCCN2C)C(C)C)OC(C)=O)n1	10.1% (inactive)
CC1=CC(=Nc2ccc(N(CCCl)CCCl)cc2)C=C(C)C1=O	-66.3% (active)
COC(=O)C1CCC(NC(=O)c2csc([C@@H](C[C@H](C(C)C)N(C)C(=O)[C@@H](NC(=O)[C@H]3CCCCN3C)C(C)C)OC(C)=O)n2)CC1 (stereo not given in full)	27.9% (inactive)
